Consider 33 compounds from PubChem BioAssay AID2810 (NMMLSC, 2010).

About 65 (5%) of roughly 1,200 compounds were called active.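 The calls were made as follows: active = at either tested dose, response and 90th-percentile vesicle-stain brightness of CD8 cells under set limits and under 9% cells vesicle-bound; inactive = the rest.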 Only a selection was taken, and actives are over-represented in it overall.

A short description of this test: modulators of CD8 T cell-vesicle binding, confirmation, cherry-picked primary hits, two concentrations (AID 2810).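 As to all read-outs here: lower values mean blocking of vesicle binding.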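 As to percent response (vesicle binding): ratio of mean FL2 vesicle stain of CD8+ cells to that row's control.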 As to conditions: 2C CD8+ T cell-vesicle binding, flow cytometry; for double positive events: CD8+/vesicle+ events. Background: In flow cytometry, cells or beads pass a laser one at a time.
Setting [1] is: at 15.4 µM, stronger effect = lower value.

For `C/C(=N\NC(=O)Cn1cc([N+](=O)[O-])cn1)c1ccco1`, the double positive events is, setting by setting: (at 7.7 µM) 23.5%; under setting [1], 26.1%. Moreover, the percent response (vesicle binding) by setting is: under setting [1], 268% (inactive); (response, at 7.7 µM) 291%.
On to `c1coc(-c2nc3c4c5c(sc4ncn3n2)CCCC5)c1`, for which the double positive events came to 17.3% (at 7.7 µM) and 13.1% under setting [1]. Further, the percent response (vesicle binding) is 71% (inactive) under setting [1] and 187% (response, at 7.7 µM).
The like results for `Cc1ccc2nc(-c3cccnc3)c(NC3CCCC3)n2c1` were, in that order, 16.9%, 33.3%, 211% (inactive) and 276%.
The like results for `CCOC(=O)c1c(C=O)c2ccccc2n1CC` were, in that order, 17.9%, 3%, 28.6% (active) and 287%.
Consider `Cc1cc(C(=O)NCc2cc(C(=O)O)oc2C)c(C)o1`, for which the double positive events amounted to 29.4% (at 7.7 µM) and 14.9% under setting [1]. In addition, the percent response (vesicle binding) under setting [1] is 86.2% (inactive) and the percent response (vesicle binding) (response, at 7.7 µM) is 224%.
In the case of `O=C(c1ccccc1Cl)N1CCCC(c2nc3c(nnn3Cc3ccccc3)c(=O)[nH]2)C1` (stereo unspecified), the double positive events was determined as 9.2% (at 7.7 µM) and 17.6% under setting [1]. Further, the percent response (vesicle binding) was 132% (inactive) under setting [1] and 181% (response, at 7.7 µM).
The like results for `CC(C)(C)C(=O)Nc1ccc2c(c1)OCCOCCOc1cc(NC(=O)C(C)(C)C)ccc1OCCOCCO2` were, in that order, 22.2%, 25.5%, 251% (inactive) and 910%.
The like results for `Cc1cccc(Nc2nc(-c3ccccn3)cs2)n1` were, in that order, 28.1%, 5.2%, 46.7% (active) and 538%.
The corresponding values for `CCCCn1c(-c2ccccc2)nnc1-c1ccccc1` are 37.8%, 9.3%, 150% (inactive) and 219%.
On to `COc1ccc(-c2cc(CNS(=O)(=O)c3ccc(NC(C)=O)cc3)on2)cc1`, for which the double positive events reads like this: (at 7.7 µM) 23.7%; under setting [1], 2.2%. In addition, the percent response (vesicle binding) under setting [1] is 18.8% (active) and the percent response (vesicle binding) (response, at 7.7 µM) was found to be 277%.
The corresponding values for `CCOC(=O)N1CCN(Cc2nc(-c3ccc(C)cc3)no2)CC1` are 14.7%, 4.6%, 63% (inactive) and 286%.
`Cc1cc2ncn(C(=O)N3CCCCCC3)c2cc1C`: the double positive events is, setting by setting: (at 7.7 µM) 6.8%; under setting [1], 21.3%. Moreover, the percent response (vesicle binding) is 112% (inactive) under setting [1] and 241% (response, at 7.7 µM).
Regarding `Cc1cccc(OCC(=O)NC(Cc2ccccc2)C(=O)O)c1` (stereo unspecified), the double positive events is, setting by setting: (at 7.7 µM) 7.7%; under setting [1], 11.5%. Also, the percent response (vesicle binding) under setting [1] is 295% (inactive) and the percent response (vesicle binding) (response, at 7.7 µM) came out at 136%.
With `Cc1ccc(CONC(=O)c2cccc([N+](=O)[O-])c2)cc1`, the double positive events runs as follows: (at 7.7 µM) 27.4%; under setting [1], 16.3%. In addition, the percent response (vesicle binding) under setting [1] was 328% (inactive) and the percent response (vesicle binding) (response, at 7.7 µM) worked out at 576%.
As to `CCCCCC(=O)N[C@@H](c1ccccc1)[C@@H](O)C(=O)O[C@H]1C[C@@]2(O)[C@@H](OC(=O)c3ccccc3)C3[C@](C)(C(=O)[C@H](OC(C)=O)C(=C1C)C2(C)C)[C@@H](O)C[C@H]1OC[C@@]31OC(C)=O` (stereo partly specified), the double positive events is, setting by setting: (at 7.7 µM) 16.4%; under setting [1], 12%. The percent response (vesicle binding) runs as follows: under setting [1], 252% (inactive); (response, at 7.7 µM) 302%.
Compound `COc1ccccc1CNC(=O)CN(Cc1ccc(Cl)cc1)S(C)(=O)=O` displayed a double positive events (at 7.7 µM) of 25.3% and a double positive events under setting [1] of 7.2%. For the same compound, the percent response (vesicle binding) is 127% (inactive) under setting [1] and 441% (response, at 7.7 µM).
The corresponding values for `O=C(/C(=N\Nc1ccc(Br)cc1)Sc1nnnn1-c1ccccc1)c1ccccc1` are 9.1%, 14.4%, 176% (inactive) and 308%.
The like results for `Cc1cc(C)cc(NC(=O)C(=O)NCCCN2CCCC2=O)c1` were, in that order, 10%, 9.4%, 138% (inactive) and 150%.
The like results for `COc1ccc(/C=C2\SC(N3CCc4ccccc4C3)=NC2=O)cc1OC` were, in that order, 22.6%, 2.9%, 42% (active) and 201%.
`COc1ccc(S(=O)(=O)N(C)c2ccc(C(=O)NCC3CCCO3)cc2)cc1OC` (stereo unspecified): the double positive events runs as follows: (at 7.7 µM) 21.6%; under setting [1], 13.3%. For the same compound, the percent response (vesicle binding) was 226% (inactive) under setting [1] and 413% (response, at 7.7 µM).
Compound `COc1ccc(OC)c(NC(=O)c2ccccc2SC)c1` registered a double positive events (at 7.7 µM) of 56.3%. Under setting [1], the double positive events is 35.3% and the percent response (vesicle binding) is 242% (inactive).
As to `CSc1ccccc1NC(=O)CN(C)C(=O)c1ccc2c(c1)OCCO2`, the double positive events is, setting by setting: (at 7.7 µM) 45.7%; under setting [1], 7.6%. The percent response (vesicle binding) is, setting by setting: under setting [1], 133% (inactive); (response, at 7.7 µM) 295%.
The compound `Cc1ccc(C(=O)NCCCN2CCOCC2)c(C)c1` showed a double positive events (at 7.7 µM) of 30.7% and a double positive events under setting [1] of 0.7%. For the same compound, the percent response (vesicle binding) by setting is: under setting [1], 30.4% (active); (response, at 7.7 µM) 440%.
The like results for `COc1ccc(NC(=O)CC2C(=O)N(Cc3ccccc3)C(=S)N2CCN2CCOCC2)cc1` (stereo unspecified) were, in that order, 13%, 0.6%, 20% (active) and 196%.
The like results for `CCOC(=O)N1CCN(C(=O)c2ccc(N3CCCC3=O)cc2)CC1` were, in that order, 9.7%, 22.5%, 213% (inactive) and 150%.
As for `Cc1ccc(S(=O)(=O)Nc2c3ccccc3nc(=O)n2-c2ccccc2)cc1`, the double positive events by setting is: (at 7.7 µM) 21.4%; under setting [1], 7.9%. The percent response (vesicle binding) reads like this: under setting [1], 50.6% (active); (response, at 7.7 µM) 180%.
The corresponding values for `CCOc1ccc(/C(O)=C2/C(=O)C(=O)N(CCN(CC)CC)C2c2cccs2)cc1` (stereo unspecified) are 17.2%, 26.6%, 300% (inactive) and 187%.
The like results for `Cc1cc([N+](=O)[O-])nn1CC(=O)Nc1nccs1` were, in that order, 35%, 19.6%, 221% (inactive) and 201%.
The like results for `COc1cccc(-c2ccc(NC(=O)C3CCCN(Cc4cc(C)[nH]n4)C3)cc2)c1` (stereo unspecified) were, in that order, 11.6%, 32.2%, 350% (inactive) and 192%.
For the compound `COc1cc(C(C)=O)ccc1O`, the double positive events is, setting by setting: (at 7.7 µM) 24%; under setting [1], 6.3%. The percent response (vesicle binding) was 114% (inactive) under setting [1] and 362% (response, at 7.7 µM).
Turning to `CCCCn1nc(C(=O)N2CCN(S(=O)(=O)c3ccccc3)CC2)c2ccccc2c1=O`, the double positive events came out at 16.5% (at 7.7 µM) and 2.2% under setting [1]. Also, the percent response (vesicle binding) under setting [1] was 57.2% (inactive) and the percent response (vesicle binding) (response, at 7.7 µM) came out at 484%.
On to `CCOc1ccc(-c2cn(-c3ccc(OC)cc3)c(SC)n2)cc1`, for which the double positive events by setting is: (at 7.7 µM) 11.4%; under setting [1], 13.4%. Further, the percent response (vesicle binding) is 155% (inactive) under setting [1] and 303% (response, at 7.7 µM).
With `O=C(N/N=C/c1ccc(OCc2ccccc2)cc1)c1cccs1`, the double positive events is 12.1% (at 7.7 µM) and 18.5% under setting [1]. The percent response (vesicle binding) was 272% (inactive) under setting [1] and 428% (response, at 7.7 µM).
